TTR transcr act: increases transthyretin transcription | SH-SY5Y TTR promoter Gaussia luciferase, luminescence; 100% = recombinant luciferase protein wells | activation, % at 16.7 µM | 1.3% of 92,000 active;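 active means activation above the mean of all tested compounds plus 3 SD, cut at about 9.5% in these data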;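 further: cells exposed to compounds for one day before reading; 0% = median of all test compound wells on the plate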
TTR inh HuH7: counter-screen for TTR activators: TTR transcription inhibitors in HuH7 cells | shares compounds with TTR transcr act | HuH7 TTR promoter-Gaussia luciferase reporter, luminescence | inhibition, % at 16.7 µM | 4% of 1,100 active | AID 1117279;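 active means average inhibition above the solvent-only control wells' mean plus 3 SD, cut at about 15% in these data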;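 further: 0% = cells with DMSO only and 100% = cells with inhibitor control FD; inhibitors lower well luminescence so higher value means more inhibition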
TTR act confirm: human TTR transcription activation, confirmation. shares compounds with TTR transcr act. SHSY5Y TTR promoter Gaussia luciferase, luminescence; 100% = purified Lucia enzyme wells, no cells. activation, % at 16.7 µM. 1,100 tested, under 10 active. AID 1117280;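 active means mean activation above a set limit taken from the earlier primary screen, cut at about 11% in these data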;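 further: 0% = DMSO-treated cells and 100% = recombinant Lucia luciferase without cells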
Active calls of the source: *. Only a selection was taken, and hits are over-represented in it overall.

SMILES | TTR transcr act | others
CC(C)C(=O)Nc1cccc(-c2nc3ccccc3o2)c1 | -1
Cc1ccc2c(c1)nnn2C1CCN(C(=O)NCc2ccccc2)CC1 | 9.7* | TTR inh HuH7=6;TTR act confirm=-1
C[C@]12C(=O)N(c3cccc(F)c3)C(=O)N1[C@H]1c3ccccc3OC[C@@H]1[C@H]2c1ccccc1 | -2
O=C(NCCN1CCOCC1)c1c[nH]c2ccc(S(=O)(=O)N3CCOCC3)cc2c1=O | 0
Cn1c(=O)c2c(nc(NCc3ccc4c(c3)OCO4)n2Cc2ccc(F)cc2)n(C)c1=O | -3
COc1ccc(CN[C@@H]2CC[C@@]34CCCN3C(=O)CCC[C@H]4C2)cc1OC | 5
CN(C(=O)[C@@H](C1CC1)[C@@H](O)c1ccc2ccccc2c1)c1ccccc1 | -1
Cn1c(SCCN2CCCCC2)nnc1-c1ccccc1Br | 14* | TTR inh HuH7=-7;TTR act confirm=0
COc1ccc(NC(=O)Nc2ccc(OC)c(OC)c2)c([N+](=O)[O-])c1 | 2
Cc1cccc(NC(=O)CCCCCN2C(=O)[C@@H]3Cc4ccccc4CN3C2=O)c1 | 14* | TTR inh HuH7=-14;TTR act confirm=0
Cc1nc(SCC(=O)NC(C)(C)C)c2c(-c3cccs3)csc2n1 | 14* | TTR inh HuH7=-16;TTR act confirm=0
Cc1cc(C)cc(NC(=S)N2CCN(c3ccc(F)cc3)CC2)c1 | 1
NC(=O)C1CCN(c2ncc(Br)cn2)CC1 | 4
C[C@H]1C2CC(OC(=O)NCc3ccc(Cl)cc3)C(C2)[C@H]2CCCCN21 (stereo not given in full) | 1
CC(=O)Nc1ccc(C(=O)NCCN2CCOCC2)cc1 | -1
CCN(CC)S(=O)(=O)c1ccc(Cc2ncc(C(F)(F)F)cc2Cl)s1 | 9.9* | TTR inh HuH7=-11;TTR act confirm=0
C[C@H]1[C@@H](NC(=O)C2CCOC2)CC[C@@]23CCCN2C(=O)CCC[C@@H]13 (stereo not given in full) | -1
Cc1cccc(C(=O)Nc2c(C(=O)N(C)C)cnn2-c2ccccc2)c1 | 11* | TTR inh HuH7=-13;TTR act confirm=-1
COc1cc(OC)cc(C(=O)OCC(=O)Nc2ccc(N3CCCCC3)cc2)c1 | 12* | TTR inh HuH7=0;TTR act confirm=1
Cn1c(NC(=O)c2ccc(Cl)s2)cc(=O)n(C)c1=O | -1
COC(=O)[C@]12C[C@H](CC(=O)NCc3cccc4ccccc34)C(=O)N(CCc3ccc(OC)c(OC)c3)C1=C[C@H](C(C)C)O[C@@H]2C1CC1 | 0
O=c1c2cc3cc(Cl)ccc3nc2ncn1CCc1ccc(O)cc1 | 0
CCOC(=O)[C@]12CCCC=C1N(Cc1ccc(OC)cc1)C(=O)[C@@H]2CC(=O)NCc1ccc(OC)c(OC)c1 | -1
COP(=O)(O)C(Cc1ccccc1)NC(=O)OCc1ccccc1 (stereo not given) | 0
COc1ccc(OCC(=O)Nc2ccc(N3CCCCC3)cc2)cc1 | 1
SMILES | TTR transcr act | others
CN(CC(=O)N1CCCCCC1)S(=O)(=O)c1ccc(Br)cc1 | 20* | TTR inh HuH7=-18;TTR act confirm=0
COC(=O)[C@]12C[C@H](CC(=O)NCc3ccc(C)o3)C(=O)N(CCc3ccc(OC)c(OC)c3)C1=C[C@H](COCc1ccccc1)O[C@@H]2C | 1
COc1ccc(C2C(C#N)=C(N)OC3=C2C(=O)CC(C)(C)C3)cc1 (stereo not given) | 2
CCCC[C@H]1C2CC(OC(=O)Nc3cccc(Br)c3)C(C2)[C@H]2CCCCN21 (stereo not given in full) | 0
COc1ccccc1CNC(=O)c1ccc2c(=O)n(CC3CCCO3)c(=S)[nH]c2c1 (stereo not given) | 1
O=C(NC1CC[C@@]23CCCN2C(=O)CCC[C@H]3C1)c1ccccc1 (stereo not given in full) | 0
COc1ccc2c(c1C(=O)/C=C/c1ccccc1)OC(C)(C)C=C2 | 0
COc1ccc(N(C(C)C(=O)N/N=C/c2cccnc2)S(C)(=O)=O)cc1 (stereo not given) | -1
COc1ccc(C(=O)O)c(O)c1 | 1
N#Cc1ccc(-c2cccnc2)nc1SCC(N)=O | 1
Cc1ccc(Nc2cc(=O)[nH]c(=O)[nH]2)cc1Cl | 9.7* | TTR inh HuH7=-3;TTR act confirm=-1
O=C1CCC[C@H]2C[C@H](NCc3cccc(F)c3)CC[C@]23CCCN13 | 0
FC(F)(F)c1cc(CNC2CCC23CCCCC3)ccc1Cl (stereo not given) | 1
Cc1cccc(OCC(=O)Nc2ccncc2)c1 | -2
COC(=O)c1ccc(CN2CC3CC(c4ccccc4)N4CCCC34C2=O)cc1 (stereo not given) | 1
COCCCNC(=O)C[C@@H]1C(=O)N(CCc2ccc(Cl)cc2)C2=CCCCC[C@]21C(=O)OC | 1
O=C(Nc1ccc2oc(-c3ccncc3)nc2c1)c1ccc(F)cc1 | -1
CCOc1ccccc1NC(=O)CCC(=O)Nc1ccccc1OCC | 2
C[C@@H]1CN([C@@H](C)CO)C(=O)CCCn2cc(nn2)CO[C@H]1CN(C)C(=O)c1ccc(N2CCN(C)CC2)cc1 | 0
CCc1ccc(Cn2c(=O)n(Cc3ccc(C(=O)NCCCOC)cc3)c(=O)c3ccccc32)cc1 | 0
O=S1(=O)c2ccc(N3CC[C@@H](O)C3)cc2O[C@@H]2CCN1C2 | 1
COc1ccc2nc3c(c(-c4ccccc4)c2c1)CCC3 | -4
CC(C)(C)NC(=O)c1nn(Cc2ccccc2)c(=O)c2ccccc12 | 10* | TTR inh HuH7=-27;TTR act confirm=0
Cc1cc(-c2ccccc2)[nH]c(=O)c1C#N | 0
O=C(Nc1ccccc1)OC1CC2CC1[C@H]1CCCCN1[C@H]2Cc1ccccc1 (stereo not given in full) | -1
SMILES | TTR transcr act | others
COc1cccc(-c2csc(NC(=O)Nc3ccccc3)n2)c1 | -5
COc1cccc(NC(=O)CSc2c3c(nc4ccccc24)CCCC3)c1 | 9.9* | TTR inh HuH7=-8;TTR act confirm=-2
CN(C)[C@H]1CCN(c2ccc3c(c2)OCCCN(C2CC2)S3(=O)=O)C1 | 0
C[C@H]1[C@@H](NCc2ccccc2)CC[C@@]23CCCN2C(=O)CCC[C@@H]13 | 1
O=[N+]([O-])c1ccc(-c2cn3c(n2)CCC3)cc1 | 5
O=C(c1cc(-c2ccccc2)nn1CC1CC(c2cccnc2)=NO1)N1CCOCC1 (stereo not given) | 2
COC(=O)[C@]12C[C@H](CC(=O)NCc3ccc(OC)c(OC)c3)C(=O)N(CCc3ccc(OC)c(OC)c3)C1=C[C@H](C1CCCC1)O[C@@H]2C | -1
Cc1ccc(Cc2c(-c3cccc(Cl)c3)nc3cc(C)c(Br)c(C)n23)cc1 | 0
CCOc1ccc(-n2c(SCC(=O)Nc3ccc4c(c3)OCCO4)nc3c(c2=O)SCC3)cc1 | 0
COc1ccc2c(c1)N[C@@](CCN1C(=O)c3ccccc3C1=O)(c1[nH]c3ccccc3c1CCN1C(=O)c3ccccc3C1=O)C2=O | -1

Screens deposited in PubChem by The Scripps Research Institute Molecular Screening Center.
